NALP1 inh: NALP1 inhibition; S. cerevisiae NALP1/ASC/caspase-1 growth, X-gal OD620, 72 h; inhibition, % at 10 µM; actives 0.61% (n = 280,000); AID 2071; in the data active = inhibition mostly above about 24%, no sharp cut-off; inactive = mostly below about 32%
TIM10 inh: inhibits growth of TIM10 yeast strain; S. cerevisiae TIM10 strain growth, BacTiter-Glo luminescence, 24 h; actives 1.4% (n = 330,000); AID 463195; inhibition, % at 10 µM;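 active = inhibition of 40% or more at the single tested concentration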;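 also: wild-type TIM10 isogenic control strain grown at permissive 25 °C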
tim23-1 inh: tim23-1 yeast growth inhibition; actives 1.3% (n = 330,000); AID 463212; S. cerevisiae tim23-1 growth, BacTiter-Glo luminescence, 24 h; inhibition, % at 20 µM;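 active = growth inhibition of the mutant yeast at or above 50%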;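 also: temperature-sensitive mutant grown at 25 °C; plate controls were DMSO-treated mutant yeast for no effect and medium wells lacking yeast for full effect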
NALP3 yeast inh: blocks the NALP3 inflammasome reconstituted in yeast; actives 0.39% (n = 330,000); Yeast reconstituted NLRP3/ASC/caspase-1, beta-gal luminescence, 24 h; inhibition, % at 10 µM;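 active = inhibition of 50% or more; inactive = inhibition below 50%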;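 also: plate controls were induced DMSO wells for no effect and uninduced yeast grown without galactose for full effect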
tim10-1 inh: inhibits growth of tim10-1 mutant yeast; inhibition, % at 20 µM; S. cerevisiae tim10-1 ts strain growth, BacTiter-Glo, 24 h; actives 2.2% (n = 330,000);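 active = inhibition of at least 40%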;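 also: mutant grown at 25 °C; 0% = DMSO wells with yeast and 100% = wells holding no yeast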
tim10-1 conf: confirmation of tim10-1 mutant yeast growth inhibitors; shares compounds with tim10-1 inh; S. cerevisiae tim10-1 ts strain growth, BacTiter-Glo, 24 h; inhibition, % at 20 µM; actives 56% (n = 7,400); AID 463213;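 active = inhibition of yeast growth at or above a set limit in either of two repeat tests at 20 µM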;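 also: tim10-1 mutant grown at permissive 25 °C to find synthetic lethal compounds; 0% = DMSO yeast wells and 100% = medium wells without yeast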
Numbers without * were called inactive; . = no result given. Hits are enriched below; roughly 4.1% of the tested compounds scored in any of these assays.

SMILES	NALP1 inh	TIM10 inh	tim23-1 inh	NALP3 yeast inh	tim10-1 inh	tim10-1 conf
O=C(CN1CCC(n2nnc3cc(F)ccc32)CC1)N1CCCc2ccccc21	17	8	12	6	30	.
Cc1cc(C)nc(N(C#N)Cc2cccc3ccccc23)n1	-5	6	32	14	48*	35*
CCOc1ccc2nc(SC3CC(=O)N(c4ccc(OC)cc4OC)C3=O)sc2c1 (stereo not given)	9	36	34	20	44*	43*
CCN1C(=S)N[C@@H](CCc2ccccc2)C(C(=O)OC)=C1C	-16	-8	-3	23	37	.
COc1ccc(CNC(=O)c2ccc(Br)o2)cc1	28	-1	9	13	5	.
Cc1cc(OCC(=O)N2CCc3ccccc3C2)c2c(-c3ccccc3)cc(=O)oc2c1	6	28	10	11	46*	19
C/C(=N\NC(=S)Nc1cccc(C)c1)c1cc2ccccc2o1	0	37	35	25	47*	39*
Nc1nnc(Cc2ccc(Cl)c(Cl)c2)s1	11	-2	-14	8	1	.
Cc1cc(C)n2nc(SCc3c(F)cccc3Cl)nc2n1	17	26	42	18	48*	33*
CCOC(=O)c1c(N)sc2c(OC)c(Br)ccc12	9	32	39	34	58*	45*
Cc1cccc2sc(NC(=O)C3CC3)nc12	13	12	26	14	6	.
CCCN1C(=O)S/C(=C\c2ccc(N3CCOCC3)cc2C)C1=O	16	.	.	.	.	.
CCN(CC)S(=O)(=O)c1ccc(NC=C(C#N)C#N)cc1	.	-6	-3	-9	-10	.
CCC(=O)Nc1ccc(C2C(=O)c3ccccc3C2=O)cc1	16	18	30	9	42*	22
O=C(c1cc(F)c(F)cc1Cl)N1CCCc2ccccc21	3	2	11	38	12	.
C=CCc1cccc(CNc2nc3ccccc3n2C(C)C)c1O	-42	37	27	16	43*	34*
COc1ccc(-c2cc3ccccc3oc2=O)cc1NC(=O)c1ccc(Br)o1	48	-2	-25	-7	-20	.
O=C(CSCc1cccc(F)c1)N1CCN(c2ccccc2)CC1	8	11	23	23	43*	15
O=C1C2C3C=CC(CO)(O3)C2C(=O)N1c1ccccc1-c1ccccc1 (stereo not given)	0	19	-5	-22	53*	87*
COc1ccc(/C=C/C(=O)O/N=C(\N)c2cccnc2)cc1OC	.	-8	13	12	6	.
CCCCOc1ccc(C(=O)C(CN2CCOCC2)c2ccccc2)cc1 (stereo not given)	-7	34	1	24	44*	35*
CC(=O)c1c(C)[nH]c(C(=O)Nc2nc(-c3ccccc3)c(C)s2)c1C	10	22	26	16	43*	28
COc1ccc(Cc2noc(CN(C)CCc3ccccc3)n2)cc1OC	15	7	21	-6	-4	.
COC(=O)C(C(=O)NCC1CCCO1)C1CCCC1 (stereo not given)	10	-13	-3	7	13	.
CCOc1ccc2nc(-c3cc(NC(C)=O)ccc3O)sc2c1	11	9	1	10	8	.
SMILES	NALP1 inh	TIM10 inh	tim23-1 inh	NALP3 yeast inh	tim10-1 inh	tim10-1 conf
COc1ccccc1-c1nc(C#N)c(NCc2ccc(F)cc2)o1	4	19	27	15	20	.
COc1ccc(S(=O)(=O)N2CCC3(CC2)OCCN3S(=O)(=O)c2ccccc2)cc1OC	.	5	2	16	12	.
COc1cc(-c2cc(=O)c3c(O)c(OC)c(OC)cc3o2)cc(OC)c1O	-5	23	34	7	42*	18
CCN(CC)C(=O)N1CCc2ccccc2C1CN1C(=O)c2ccccc2C1=O (stereo not given)	.	28	42	1	48*	22
CCOc1ccc(-n2c(-c3ccccc3)nnc2-c2ccccc2)cc1	33	28	7	25	21	.
CCCCc1cc(=O)oc2cc(OCC(=O)Nc3cccnc3)c(Cl)cc12	25	-8	-13	1	0	.

Assay outcomes (PubChem BioAssay)
